A selection: hits, their analogues and other compounds. The true share with any hit is near 2.3%.
M1 PAM = human CHRM1 positive allosteric modulation; P11229; CHO-K1 hM1, Fluo-8 calcium fluorescence, ACh EC20; 0% = ACh EC20, 100% = maximal ACh; activation, % at 3 µM; 0.088% of 360,000 active; AID 588819; in the data active means activation above about 19%, passing the limit was not always enough
Target sequence (P11229 whole entry, looked up): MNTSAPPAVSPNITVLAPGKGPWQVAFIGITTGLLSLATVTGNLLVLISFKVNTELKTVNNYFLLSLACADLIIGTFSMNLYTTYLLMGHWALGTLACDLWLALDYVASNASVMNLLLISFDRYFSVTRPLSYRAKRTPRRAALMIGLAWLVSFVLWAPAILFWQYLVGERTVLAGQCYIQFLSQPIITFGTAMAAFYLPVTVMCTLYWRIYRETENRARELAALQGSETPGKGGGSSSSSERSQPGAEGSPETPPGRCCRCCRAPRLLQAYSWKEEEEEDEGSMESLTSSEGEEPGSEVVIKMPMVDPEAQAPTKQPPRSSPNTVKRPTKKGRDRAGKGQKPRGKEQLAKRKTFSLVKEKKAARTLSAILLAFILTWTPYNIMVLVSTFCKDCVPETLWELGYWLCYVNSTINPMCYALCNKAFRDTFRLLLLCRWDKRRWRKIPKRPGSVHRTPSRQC
CHRM1 antagonist = human CHRM1 antagonism; P11229; CHO-K1 hM1, Fluo-8 calcium fluorescence, ACh EC80 antagonist; inhibition, % at 3 µM; 1.3% of 360,000 active; AID 588852;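 active means percent inhibition above its own plate's cutoff, namely the mean of that plate's compound wells plus 3 SD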;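 further: peak over basal fluorescence ratio during 140 s after agonist addition; 0% = ACh EC80 plus DMSO and 100% = DMSO alone without agonist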
CHO-K1 Ca antag = M1 antagonist counterscreen hit in parental CHO-K1 cells | inhibition, % at 3 µM | 0.6% of 360,000 active | ATP-induced calcium, Fluo-8 fluorescence;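 active means inhibition above a per-plate cutoff, the plate's mean sample inhibition plus 3 SD, cut at about 24% in these data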;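 further: 0% = DMSO plus EC80 ATP and 100% = DMSO alone without ATP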
CHO-K1 Ca ag = M1 agonist counterscreen hit in parental CHO-K1 cells; activation, % at 3 µM; Fluo-8 calcium fluorescence; scaled to maximal ATP response, vehicle zero; 0.48% of 360,000 active; AID 602248; in the data active means activation above about 15%;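 further: untransfected CHO-K1 host cells lacking M1 receptor as counterscreen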
M1 ag = activates human CHRM1 receptor; P11229; 0.33% of 360,000 active; AID 588814; activation, % at 3 µM; CHO-K1 hM1, Fluo-8 calcium fluorescence, agonist mode; 0% DMSO, 100% acetylcholine EC100;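 active means activation above the run's mean compound activation plus 3 SD, cut at about 16% in these data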;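 further: peak over basal fluorescence ratio within a 140 s kinetic read after compound addition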
CHO-K1 Ca PAM = nonselective activator or artifact in parental CHO-K1 calcium assay; ATP EC20, Fluo-8 calcium fluorescence; 0% at ATP EC20, 100% at ATP max; activation, % at 3 µM; 0.02% of 360,000 active; AID 602247;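 active means activation above the run cutoff, the mean activation of all test compounds plus 3 SD, cut at about 40% in these data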;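 further: peak over basal fluorescence ratio in a 140 s read after ATP addition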
An asterisk follows results filed as active.

How did Fc1ccc2cc(-c3ccccc3F)ncc2c1 do in these assays?
M1 PAM: 1; CHRM1 antagonist: 1; CHO-K1 Ca antag: 3; CHO-K1 Ca ag: -1; M1 ag: -4; CHO-K1 Ca PAM: -4

How did C[C@H](CO)N1C[C@H](C)[C@@H](CN(C)S(=O)(=O)c2cccs2)Oc2ccc(NC(=O)CCC(F)(F)F)cc2C1=O do in these assays?
M1 PAM: -35; CHRM1 antagonist: 57*; CHO-K1 Ca antag: -7; CHO-K1 Ca ag: 0; M1 ag: -12; CHO-K1 Ca PAM: 9

What do the screens show for `Cc1c(O)ccc2c(-c3ccccc3)cc(=O)oc12`?
M1 PAM: -11; CHRM1 antagonist: 8; CHO-K1 Ca antag: 17; CHO-K1 Ca ag: 9; M1 ag: 1; CHO-K1 Ca PAM: 10

Results for COc1cc(C2C(C#N)=C(N)OC3=C2C(=O)CC(C)(C)C3)ccc1OCCN1CCOCC1 (stereo not drawn) ?
M1 PAM: 5; CHRM1 antagonist: -7; CHO-K1 Ca antag: 5; CHO-K1 Ca ag: 1; M1 ag: -4; CHO-K1 Ca PAM: 0

Results for O=C1COc2ccc(C(=O)COC(=O)Cc3ccsc3)cc2N1 ?
M1 PAM: -6; CHRM1 antagonist: 3; CHO-K1 Ca antag: 2; CHO-K1 Ca ag: 4; M1 ag: 0; CHO-K1 Ca PAM: 0

Results for CCC(C)N1CCN(S(=O)(=O)c2ccc3ccccc3c2)CC1 (stereo not drawn) ?
M1 PAM: 2; CHRM1 antagonist: -3; CHO-K1 Ca antag: 3; CHO-K1 Ca ag: -1; M1 ag: -8; CHO-K1 Ca PAM: 8

How did CNc1cccc(-c2cc(OC)ccc2OC)n1 do in these assays?
M1 PAM: -22; CHRM1 antagonist: 42*; CHO-K1 Ca antag: 4; CHO-K1 Ca ag: 4; M1 ag: -8; CHO-K1 Ca PAM: 9

What do the screens show for `Cc1ccc(S(=O)(=O)NC(C(=O)Oc2ccc3c(C)c(Cl)c(=O)oc3c2)c2ccccc2)cc1` (stereo not drawn)?
M1 PAM: -3; CHRM1 antagonist: 9; CHO-K1 Ca antag: 0; CHO-K1 Ca ag: 0; M1 ag: -6; CHO-K1 Ca PAM: 0

What do the screens show for `Cc1cc(C(c2ccc(O)cc2)c2cc(C)c(O)cc2C)c(C)cc1O`?
M1 PAM: 9; CHRM1 antagonist: 9; CHO-K1 Ca antag: 4; CHO-K1 Ca ag: 11; M1 ag: 42*; CHO-K1 Ca PAM: 31

Results for CC(=O)N(CCCCl)C(C#N)c1ccccc1 (stereo not drawn) ?
M1 PAM: -32; CHRM1 antagonist: 25; CHO-K1 Ca antag: -11; CHO-K1 Ca ag: 0; M1 ag: 51*; CHO-K1 Ca PAM: 13

Results for C[C@H](NC(=O)c1ccc(C(C)(C)C)cc1)C(=O)N1CCN(C/C=C/c2ccccc2)CC1 ?
M1 PAM: -16; CHRM1 antagonist: 46*; CHO-K1 Ca antag: -22; CHO-K1 Ca ag: 5; M1 ag: 38*; CHO-K1 Ca PAM: 16

Results for Cc1ccccc1Oc1ccc2c(c1)[C@@H]1C[C@H](N(C)C(=O)c3cccnc3)[C@H]([C@H](C)O)C(=O)N1CC2 ?
M1 PAM: 8; CHRM1 antagonist: -19; CHO-K1 Ca antag: 33*; CHO-K1 Ca ag: 0; M1 ag: 0; CHO-K1 Ca PAM: -11

Results for COc1ccc2nc(NC(=O)Cn3cnc4ccccc4c3=O)sc2c1 ?
M1 PAM: 4; CHRM1 antagonist: -1; CHO-K1 Ca antag: -6; CHO-K1 Ca ag: 1; M1 ag: -2; CHO-K1 Ca PAM: -3

Results for CCOC(=O)C1CCN(C(=O)COC(=O)/C=C/c2ccccc2)CC1 ?
M1 PAM: 12; CHRM1 antagonist: -10; CHO-K1 Ca antag: -4; CHO-K1 Ca ag: 0; M1 ag: 5; CHO-K1 Ca PAM: 1

Results for O=C(O)c1ccc(N/N=C/c2cn(Cc3ccc(F)cc3)c3ccccc23)cc1 ?
M1 PAM: 11; CHRM1 antagonist: 4; CHO-K1 Ca antag: 1; CHO-K1 Ca ag: 1; M1 ag: 0; CHO-K1 Ca PAM: 4

What do the screens show for `COc1ccc(CN2CCCCCC2)cc1`?
M1 PAM: 4; CHRM1 antagonist: -6; CHO-K1 Ca antag: 25*; CHO-K1 Ca ag: 0; M1 ag: -8; CHO-K1 Ca PAM: -22

How did O=C(c1ccccc1)c1ccc(OCC(O)CNCc2ccc(Cl)cc2)cc1 (stereo not drawn) do in these assays?
M1 PAM: 2; CHRM1 antagonist: 2; CHO-K1 Ca antag: 1; CHO-K1 Ca ag: 18*; M1 ag: 2; CHO-K1 Ca PAM: 8

Bioassay records from PubChem.
